Only some compounds are listed: those with a hit (about 12% of all), similar ones and a draw of the others.
Pf growth 96h – inhibits malaria parasite growth, 96 h; AID 504834; Potency, µM (highest dose often 28.7 µM), for the others: top-dose activity change, negative = inhibition, hits mostly inhibitors; P. falciparum luciferase reporter growth, 96 h; 320,000 tested, 6.9% active; further: on the % scale 0 is the no-effect control and ±100 the full control effect
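Delayed-death screen, second-generation endpoint: infected erythrocytes, 2% hematocrit, 0.05% parasitemia final; 96 hours at 37 C, 5% CO2; luciferase detection reagent; luminescence decrease equals reduced growth.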
Pf growth 48h – inhibits P. falciparum growth in the first generation, 48 h; P. falciparum luciferase growth in erythrocytes, 48 h; AID 504832; 310,000 tested, 5.9% active; Potency, µM (highest dose often 28.7 µM), for inactives: top-dose activity change, negative = inhibition, usual class: inhibitors; further: on the % scale 0 is the no-effect control and ±100 the full control effect
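Luminescence readout; reporter = integrated firefly luciferase in P. falciparum. RBC culture at 2% hematocrit, 0.1% parasitemia final, 37 C/5% CO2; decreased signal taken as growth inhibition.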
SARS PLP yeast – inhibitors of SARS-CoV papain-like protease in yeast | 330,000 tested, 0.19% active | Potency, µM (series often up to 32.9 µM), without a hit: top-dose activity, positive = growth rescue, actives largely listed as activators | AID 485353 | S. cerevisiae expressing SARS-CoV PLpro, growth rescue; calls by dose curve; further: 0% is about no effect; nearly all actives have a fitted effect of over 55% in size
Sm TGR inh – blocks Schistosoma mansoni thioredoxin glutathione reductase | 360,000 tested, 3% active | purified TGR, DTNB reduction, TNB absorbance 405 nm | AID 485364 | Potency, µM (series often up to 114 µM), for inactives: at the top dose activity change, negative = inhibition, hits mostly inhibitors; further: on the % scale 0 is the no-effect control and ±100 the full control effect; nearly all actives have a fitted effect of over 60% in size
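TGR 20 nM + NADPH 100 uM (dispensed conc.), cpd preinc 15 min RT; start with NADPH (500 uM addition) then DTNB (15 mM addition). Kinetic TNB absorbance, 405 nm filter. Four-parameter Hill fit across titration.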
Numbers without * were called inactive; ? = inconclusive; / = no result given. Unless noted, the call rests on the fitted dose curve; in most records, active means well fitted curve in the direction sought with a large enough effect; inconclusive means small, poorly fitted or top-dose-only effect, or another doubt; inactive means no such curve, though single readings can be large; an effect the other way counts as inactive or inconclusive. Potency means the concentration at half of the fitted maximal effect.

SMILES	Pf growth 96h	Pf growth 48h	SARS PLP yeast	Sm TGR inh
Cc1noc(C)c1C(=O)N1CCC2(CC1)Oc1ccc(F)cc1C(=O)C21CC(c2ccc(Cl)cc2)=NO1 (stereo unspecified)	?	12µM*	2%	1%
COC(=O)c1ccc(C(=O)Nc2ccc(N)cc2N)cc1	-9%	4.1µM*	-2%	?
CCOC(=O)C1CCN(Cc2ccc(O)c3ncccc23)CC1	41%	10µM*	?	2.8µM*
CC1(C)CC(N2CCCCC2)=CC(=[N+]2CCCCC2)C1	?	?	0%	-14%
COc1cccc(CN(C(=O)c2ccc(C(C)(C)C)cc2)C2CCS(=O)(=O)C2)c1 (stereo unspecified)	/	/	/	1%
CC(C)CC1(C(=O)NCCc2c[nH]c3ccccc23)C=CCN1C(=O)c1ccccc1 (stereo unspecified)	10µM*	?	-3%	40µM*
COc1ccc(OC)c(-n2c(SCC(N)=O)nnc2-c2c[nH]c3ccccc23)c1	5.2µM*	/	0%	3%
COc1cccc(C(=O)Nc2cccc(-c3cn4ccsc4n3)c2)c1OC	/	/	/	1%
O=C1NC(=O)N(Cc2ccc(F)cc2)C(=O)/C1=C\C=C\c1ccco1	-2%	-2%	-3%	7.9µM*
Cc1ccc(C)c(NC(=O)c2cc(-c3ccccc3)nn2-c2ccccc2)c1	?	?	-31%	11%
CCOC(=O)COn1c(=O)c(-c2cccs2)[n+]([O-])c2ccccc21	?	42%	-2%	20µM*
Fc1ccc(Nc2nc(NCc3ccco3)c3ccccc3n2)cc1	?	0.37µM*	-3%	-28%
O=S(=O)(c1ccccc1Cl)N1CCC(O)(c2ccc3c(c2)OCO3)CC1	2.9µM*	6%	14%	-9%
N#Cc1c(NC(=O)/C=C/c2ccco2)sc2c1CCCC2	9%	275%	-2%	20µM*
Cc1ccc(CNCC(O)(c2ccccc2)c2ccc(Cl)cc2)cc1 (stereo unspecified)	1.7µM*	0.83µM*	2%	2%
CCCCNC(=O)CC1N=C2c3ccccc3N=C(SCC(=O)Nc3ccc(OC)cc3)N2C1=O (stereo unspecified)	10µM*	?	6%	-2%
O=C(O)c1ccc(Br)c(S(=O)(=O)N2CCCC2)c1	13µM*	-39%	?	3%
C=C(C)C(=O)Nc1cccc(C2=NOC3(C2)C[C@H](C(N)=O)N(C(=O)c2ccccc2C(=O)c2ccccc2)C3)c1 (stereo partly specified)	13µM*	?	2%	0%
O=C1OC(Nc2nc(-c3ccc(F)cc3)cs2)c2ccccc21 (stereo unspecified)	?	?	0%	4µM*
Cc1ccc(C(C(=O)NC2CCCCC2)N(Cc2cccnc2)C(=O)C2COc3ccccc3O2)o1 (stereo unspecified)	-3%	5.2µM*	7%	-8%
CCOc1ccccc1N1CCN(C(=S)NC(=O)C23CC4CC(CC(C4)C2)C3)CC1	?	8.3µM*	14%	0%
Cc1ccccc1CNS(=O)(=O)c1csc(C(N)=O)c1	6.6µM*	-27%	3%	-4%
CCOC(=O)C1(CCOc2ccccc2)CCN(Cc2cnc(C)s2)CC1	?	?	-3%	15%
NC1=CC(=O)c2cccc3cccc1c23	0%	2.9µM*	-5%	-35%
Cc1cc(/C=C(\C#N)C(=O)NCC2CCCO2)c(C)n1-c1ccc(Cl)cc1 (stereo unspecified)	10µM*	10µM*	-6%	-22%
SMILES	Pf growth 96h	Pf growth 48h	SARS PLP yeast	Sm TGR inh
Cc1c(C(=O)NCCS(=O)(=O)N2CCN(c3ccccc3F)CC2)cccc1[N+](=O)[O-]	8%	11%	0%	-14%
CN(C)S(=O)(=O)c1cc(NC(=O)CN2CCCc3ccccc32)ccc1Cl	?	?	-2%	?
Cc1cc(F)ccc1S(=O)(=O)Nc1ccccc1C(=O)Nc1ncn[nH]1	-17%	-20%	0%	0%
O=C(CCN1CCC(c2ccccc2)C1)c1ccc2c(c1)OCCO2 (stereo unspecified)	-5%	2%	1%	0.1µM*
CCCn1c(NC(=O)c2ccc(F)cc2)nc2ccccc21	0%	0%	-2%	-4%
CCCNC(=S)NCCN1CCCCC1	10%	7%	-10%	0%
O=C(CCNC(=O)C1CCN(S(=O)(=O)c2ccc(F)cc2)CC1)NCCc1ccc(Cl)cc1	?	21%	1%	-1%
CC(=O)c1ccc(N2CCN(S(=O)(=O)c3ccc4c(c3)CC(=O)N4)CC2)cc1	44%	?	0%	-20%
Cc1ccc(/C=C/C(=O)Nc2cccnc2)o1	65%	97%	-8%	8.9µM*
Cc1ccc2c(c1)-n1c(nc3cc(Cl)ccc3c1=O)C(Cc1ccccc1)NC2=O (stereo unspecified)	/	/	4%	/
CCC(C(=O)NCc1ccco1)N(C(=O)CNS(=O)(=O)c1ccccc1)C1CCCCC1 (stereo unspecified)	6.6µM*	/	-12%	45µM*
COc1cccc(C2=CC(c3ccc(OC)c(OC)c3)NC(=S)N2)c1 (stereo unspecified)	?	10µM*	-2%	-24%
CCOC(=O)c1cc2c(=O)n3ccccc3nc2n(C(C)C)c1=NC(=O)C(C)(C)Oc1ccc(Cl)cc1	/	/	/	8%
Cc1nn(-c2ccccc2)c(N2CCCC2)c1/C=N/Nc1ccc(S(=O)(=O)Nc2ccccc2)cc1[N+](=O)[O-]	?	3.3µM*	1%	-17%
CCCSc1ccc([C@@H]2[C@H]3C(=O)N(CC)C(=O)[C@H]3[C@]3(C(=O)OC)CCCCN23)cc1OC	12µM*	10µM*	-3%	?
CCOC(=O)c1c(SCC(=O)Nc2nc(C)cs2)nc(=O)[nH]c1C	4.7µM*	-2%	-5%	2%
CS(=O)(=O)N1CCN(c2ccccc2NC(=O)c2ccc3ccccc3c2)CC1	?	12µM*	-26%	-5%
Cc1ccc(NC(=O)c2nnn(-c3ccc4c(c3)OCCO4)c2N)cc1	-28%	147%	2%	0%
CC1(OC(=O)C2CCCC2)C(=O)C=C2C=C3CCCCN3C=C2C1=O (stereo unspecified)	?	58%	-6%	-32%
CC(C)[C@H](NS(=O)(=O)c1ccccc1)C(=O)Nc1ccccc1N1CCOCC1	/	/	1%	/
CCOc1cc(C)nc(N2CCCC(C(=O)NCc3ccccc3F)C2)n1 (stereo unspecified)	/	2.9µM*	2%	-2%
O=C(c1ccc2nccnc2c1)N1CCCC(N2CCN(c3ccc(F)cc3)CC2)C1 (stereo unspecified)	?	-15%	6%	-13%
COc1cccc(C2=CC(c3ccc(OC)c(OC)c3OC)n3ncnc3N2)c1 (stereo unspecified)	/	/	/	-11%
Cc1cc(C)n(C(C)CC(=O)Nc2cccc(C#N)c2)n1 (stereo unspecified)	/	/	/	-8%
COc1ccc(-c2nc(C)ncc2-c2ccccc2)c(O)c1	?	?	0%	-9%
CC(C)C[C@@]12C(=O)N(c3cccc(Cl)c3)C(=O)N1[C@H](c1ccc(F)cc1)[C@@H]1C(=O)N(C3CCCCC3)C(=O)[C@@H]12	?	4.1µM*	6%	-2%
COc1ccc(C(OCC(O)CN(C)C2CCCCC2)c2ccc(OC)cc2)cc1 (stereo unspecified)	?	?	2%	-18%
O=C(N/N=C/c1ccccn1)c1cc(-c2ccc(Cl)cc2)nc2ccccc12	9.3µM*	9.3µM*	-103%	-9%

Source: PubChem (National Center for Advancing Translational Sciences (NCATS))
